# Compounds without any hit were thinned out: in the full panel of roughly 79,000, 15% have a hit. Unmarked numbers belong to inactive results. The source made the active and inactive calls. Rule as the data show it: active = growth inhibition above about 70%; inactive = the rest.
# Legend:
# [1] = NCI Yeast Anticancer Drug Screen. Data for the rad52 strain (AID 147);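 also: 0% = growth of vehicle-treated control cultures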; conditions: S. cerevisiae rad52 mutant growth inhibition, active compounds read high
# In short: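 Compounds are applied to a genetically defined yeast strain lacking normal DNA damage repair, and inhibition of growth is expressed relative to cultures given vehicle only.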
# [2] = NCI Yeast Anticancer Drug Screen. Data for the wt1 strain (AID 149);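 also: 0% = growth of vehicle-treated wt1 cultures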; conditions: S. cerevisiae wt1 strain (SPY 50644) growth inhibition, active compounds read high
# In short: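 wt1 yeast, compound-treated; % growth inhibition vs vehicle control.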
# [3] = NCI Yeast Anticancer Drug Screen. Data for the rad50EPP+ strain (AID 151);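 also: 0% = growth of vehicle-treated control cultures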; conditions: S. cerevisiae rad50 mutant strain, active compounds read high
# In short: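 Compounds were applied to the rad50EPP+ yeast strain, which bears a defined DNA repair alteration, and growth inhibition was determined relative to vehicle-treated cultures.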
# [4] = NCI Yeast Anticancer Drug Screen. Data for the mgt1 strain (AID 153); conditions: S. cerevisiae mgt1 mutant growth inhibition, active compounds read high
# In short: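 Strain: mgt1 yeast, one of a set carrying defined DNA damage repair or cell cycle control alterations. Compound-treated growth compared with vehicle.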
# [5] = NCI Yeast Anticancer Drug Screen. Data for the rad50 strain (AID 155);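 also: 0% = growth of vehicle-only cultures of the same strain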; conditions: S. cerevisiae rad50 strain growth inhibition, active compounds read high
# In short: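 Genetically altered yeast (DNA repair pathway); compound treatment; growth inhibition vs vehicle ctrl.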
# [6] = NCI Yeast Anticancer Drug Screen. Data for the mec2-1 strain (AID 157); conditions: S. cerevisiae mec2-1 strain, active compounds read high
# In short: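 Strain: mec2-1 (DNA repair/cell cycle alteration). Compound exposure, then growth measured; inhibition expressed relative to vehicle.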
# [7] = NCI Yeast Anticancer Drug Screen. Data for the rad14 strain (AID 159);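 also: 0% = growth of vehicle-treated control cultures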; conditions: S. cerevisiae rad14 strain growth inhibition, active compounds read high
# In short: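 Test compounds were applied to a repair-deficient yeast strain. Its growth was then compared with that of cultures given vehicle alone, and inhibition was expressed relative to those controls.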
# [8] = NCI Yeast Anticancer Drug Screen. Data for the sgs1 mgt1 strain (AID 161);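 also: 0% = growth of cultures given vehicle only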; conditions: S. cerevisiae sgs1 mgt1 strain, active compounds read high
# In short: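 Genetically altered yeast, compound exposure, growth inhibition relative to vehicle.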
# [9] = NCI Yeast Anticancer Drug Screen. Data for the CLN2oe strain (AID 163);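 also: 0% = growth of vehicle-only control cultures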; conditions: S. cerevisiae CLN2oe strain, active compounds read high
# In short: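 Growth of a genetically modified yeast strain is measured after compound exposure and compared with cultures given vehicle alone.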
# [10] = NCI Yeast Anticancer Drug Screen. Data for the cln2 rad14 strain (AID 165);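 also: 0% = growth equal to vehicle treated cultures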; conditions: S. cerevisiae cln2 rad14 strain, active compounds read high
# In short: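 Compounds are applied to the cln2 rad14 yeast strain, and growth is then compared with that of vehicle-treated cultures to give inhibition.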
# [11] = NCI Yeast Anticancer Drug Screen. Data for the bub3 strain (AID 167); conditions: S. cerevisiae bub3 mutant strain, active compounds read high
# In short: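 Yeast carrying a defined mutation is treated with each compound, and growth is compared with that of vehicle-exposed cells to give inhibition.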
# [12] = NCI Yeast Anticancer Drug Screen. Data for the wt2 strain (AID 169);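 also: 0% = growth of vehicle-treated yeast cultures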; conditions: S. cerevisiae wt2 strain growth inhibition, active compounds read high
# In short: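 This strain belongs to a panel of yeast strains with defined genetic alterations in DNA damage repair or cell cycle control. Compounds are applied, and growth inhibition is measured against vehicle-treated cultures.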
# [13] = NCI Yeast Anticancer Drug Screen. Data for the mlh1 strain (AID 171);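 also: 0% = growth of vehicle-treated control cultures of the same strain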; conditions: S. cerevisiae mlh1 strain growth inhibition, active compounds read high
# In short: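 Growth of the mutant yeast strain after compound exposure, expressed as inhibition relative to vehicle-only controls.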
# [14] = NCI Yeast Anticancer Drug Screen. Data for the sgs1 strain (AID 173);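 also: 0% = growth of vehicle-only control cultures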; conditions: S. cerevisiae sgs1 mutant, active compounds read high
# In short: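 Growth of a yeast strain bearing a defined genetic alteration is measured after compound treatment. Inhibition is expressed relative to vehicle-only controls.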
# [15] = NCI Yeast Anticancer Drug Screen. Data for the mlh1 rad18 strain (AID 175); conditions: S. cerevisiae mlh1 rad18 strain growth inhibition, active compounds read high
# In short: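 Read-out is yeast growth inhibition, calculated against vehicle-only controls. The compound was applied to a strain engineered with DNA damage repair alterations.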
# [16] = NCI Yeast Anticancer Drug Screen. Data for the rad18 strain (AID 177); conditions: S. cerevisiae rad18 mutant growth inhibition, active compounds read high
# In short: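 Growth of the mutant yeast strain after compound exposure, normalised to vehicle-only cultures.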
# [17] = at 5.0 µM (retest, dose inferred, filed as 0.5)
# [18] = at 50.0 µM (retest, dose inferred, filed as 5.0)
smiles,measurement,setting,value
CC[PH+](CC)CC.CC[PH+](CC)CC.[Au],growth inhibition,[1]; at 1.2 µM,16%
same,growth inhibition,[1]; at 3.7 µM,21%
same,growth inhibition,[1]; at 11.0 µM,33%
same,growth inhibition,[1]; at 33.0 µM,80% (active)
same,growth inhibition,[1]; at 100.0 µM,99% (active)
same,growth inhibition,[2]; at 1.2 µM,6%
same,growth inhibition,[2]; at 3.7 µM,30%
same,growth inhibition,[2]; at 11.0 µM,36%
same,growth inhibition,[2]; at 33.0 µM,43%
same,growth inhibition,[2]; at 100.0 µM,98% (active)
same,growth inhibition,[3]; at 1.2 µM,27%
same,growth inhibition,[3]; at 3.7 µM,39%
same,growth inhibition,[3]; at 11.0 µM,40%
same,growth inhibition,[3]; at 33.0 µM,60%
same,growth inhibition,[3]; at 100.0 µM,97% (active)
same,growth inhibition,[4]; at 1.2 µM,16%
same,growth inhibition,[4]; at 3.7 µM,21%
same,growth inhibition,[4]; at 11.0 µM,28%
same,growth inhibition,[4]; at 33.0 µM,46%
same,growth inhibition,[4]; at 100.0 µM,98% (active)
same,growth inhibition,[5]; at 1.2 µM,24%
same,growth inhibition,[5]; at 3.7 µM,39%
same,growth inhibition,[5]; [17],22%
same,growth inhibition,[5]; at 11.0 µM,50%
same,growth inhibition,[5]; at 33.0 µM,92% (active)
same,growth inhibition,[5]; [18],95% (active)
same,growth inhibition,[5]; at 50.0 µM,89.2% (active)
same,growth inhibition,[5]; at 100.0 µM,99% (active)
same,growth inhibition,[6]; at 1.2 µM,14%
same,growth inhibition,[6]; at 3.7 µM,24%
same,growth inhibition,[6]; [17],52%
same,growth inhibition,[6]; at 11.0 µM,55%
same,growth inhibition,[6]; at 33.0 µM,90% (active)
same,growth inhibition,[6]; [18],99% (active)
same,growth inhibition,[6]; at 50.0 µM,94.2% (active)
same,growth inhibition,[6]; at 100.0 µM,98% (active)
same,growth inhibition,[7]; at 1.2 µM,15%
same,growth inhibition,[7]; at 3.7 µM,30%
same,growth inhibition,[7]; at 11.0 µM,34%
same,growth inhibition,[7]; at 33.0 µM,86% (active)
same,growth inhibition,[7]; at 100.0 µM,99% (active)
same,growth inhibition,[8]; [17],-11%
same,growth inhibition,[8]; [18],94% (active)
same,growth inhibition,[8]; at 50.0 µM,89.4% (active)
same,growth inhibition,[9]; at 1.2 µM,2%
same,growth inhibition,[9]; at 3.7 µM,20%
same,growth inhibition,[9]; at 11.0 µM,23%
same,growth inhibition,[9]; at 33.0 µM,54%
same,growth inhibition,[9]; at 100.0 µM,97% (active)
same,growth inhibition,[10]; [17],27%
same,growth inhibition,[10]; [18],93% (active)
same,growth inhibition,[10]; at 50.0 µM,89.2% (active)
same,growth inhibition,[11]; at 1.2 µM,8%
same,growth inhibition,[11]; at 3.7 µM,16%
same,growth inhibition,[11]; [17],-25%
same,growth inhibition,[11]; at 11.0 µM,21%
same,growth inhibition,[11]; at 33.0 µM,79% (active)
same,growth inhibition,[11]; [18],97% (active)
same,growth inhibition,[11]; at 50.0 µM,89.3% (active)
same,growth inhibition,[11]; at 100.0 µM,98% (active)
same,growth inhibition,[12]; at 1.2 µM,-13%
same,growth inhibition,[12]; at 3.7 µM,-9%
same,growth inhibition,[12]; at 11.0 µM,21%
same,growth inhibition,[12]; at 33.0 µM,98% (active)
same,growth inhibition,[12]; at 100.0 µM,99% (active)
same,growth inhibition,[13]; at 1.2 µM,30%
same,growth inhibition,[13]; at 3.7 µM,49%
same,growth inhibition,[13]; at 11.0 µM,41%
same,growth inhibition,[13]; at 33.0 µM,54%
same,growth inhibition,[13]; at 100.0 µM,99% (active)
same,growth inhibition,[14]; at 1.2 µM,28%
same,growth inhibition,[14]; at 3.7 µM,39%
same,growth inhibition,[14]; at 11.0 µM,41%
same,growth inhibition,[14]; at 33.0 µM,90% (active)
same,growth inhibition,[14]; at 100.0 µM,99% (active)
same,growth inhibition,[15]; [17],34%
same,growth inhibition,[15]; [18],98% (active)
same,growth inhibition,[15]; at 50.0 µM,89% (active)
same,growth inhibition,[16]; at 1.2 µM,12%
same,growth inhibition,[16]; at 3.7 µM,16%
same,growth inhibition,[16]; at 11.0 µM,32%
same,growth inhibition,[16]; at 33.0 µM,92% (active)
same,growth inhibition,[16]; at 100.0 µM,98% (active)
O=[N+]([O-])O.[NH-]C1CCCCC1[NH-].[NH-]C1CCCCC1[NH-].[NH-]C1CCCCC1[NH-].[OH-].[OH-].[OH-].[Pt+4].[Pt+4].[Pt+4] (stereo unspecified),growth inhibition,[1]; at 1.2 µM,-29%
same,growth inhibition,[1]; at 3.7 µM,-36%
same,growth inhibition,[1]; at 11.0 µM,-51%
same,growth inhibition,[1]; at 33.0 µM,-26%
same,growth inhibition,[1]; at 100.0 µM,-25%
same,growth inhibition,[2]; at 1.2 µM,-15%
same,growth inhibition,[2]; at 3.7 µM,-12%
same,growth inhibition,[2]; at 11.0 µM,-14%
same,growth inhibition,[2]; at 33.0 µM,-14%
same,growth inhibition,[2]; at 100.0 µM,-3%
same,growth inhibition,[3]; at 1.2 µM,-28%
same,growth inhibition,[3]; at 3.7 µM,-26%
same,growth inhibition,[3]; at 11.0 µM,-19%
same,growth inhibition,[3]; at 33.0 µM,-28%
same,growth inhibition,[3]; at 100.0 µM,-31%
same,growth inhibition,[4]; at 1.2 µM,-14%
same,growth inhibition,[4]; at 3.7 µM,-15%
same,growth inhibition,[4]; at 11.0 µM,-19%
same,growth inhibition,[4]; at 33.0 µM,-12%
same,growth inhibition,[4]; at 100.0 µM,-7%
same,growth inhibition,[5]; at 1.2 µM,-6%
same,growth inhibition,[5]; at 3.7 µM,-14%
same,growth inhibition,[5]; [17],17%
same,growth inhibition,[5]; at 11.0 µM,-14%
same,growth inhibition,[5]; at 33.0 µM,-2%
same,growth inhibition,[5]; [18],20%
same,growth inhibition,[5]; at 50.0 µM,50.8%
same,growth inhibition,[5]; at 100.0 µM,-11%
same,growth inhibition,[6]; at 1.2 µM,12%
same,growth inhibition,[6]; at 3.7 µM,-6%
same,growth inhibition,[6]; [17],16%
same,growth inhibition,[6]; at 11.0 µM,0%
same,growth inhibition,[6]; at 33.0 µM,4%
same,growth inhibition,[6]; [18],14%
same,growth inhibition,[6]; at 50.0 µM,-15.5%
same,growth inhibition,[6]; at 100.0 µM,63%
same,growth inhibition,[7]; at 1.2 µM,-5%
same,growth inhibition,[7]; at 3.7 µM,-16%
same,growth inhibition,[7]; at 11.0 µM,-33%
same,growth inhibition,[7]; at 33.0 µM,-5%
same,growth inhibition,[7]; at 100.0 µM,-10%
same,growth inhibition,[8]; [17],27%
same,growth inhibition,[8]; [18],45%
same,growth inhibition,[8]; at 50.0 µM,-22.4%
same,growth inhibition,[9]; at 1.2 µM,-8%
same,growth inhibition,[9]; at 3.7 µM,-17%
same,growth inhibition,[9]; at 11.0 µM,-17%
same,growth inhibition,[9]; at 33.0 µM,-23%
same,growth inhibition,[9]; at 100.0 µM,-13%
same,growth inhibition,[10]; [17],12%
same,growth inhibition,[10]; [18],21%
same,growth inhibition,[10]; at 50.0 µM,-7.35%
same,growth inhibition,[11]; at 1.2 µM,-4%
same,growth inhibition,[11]; at 3.7 µM,-9%
same,growth inhibition,[11]; [17],20%
same,growth inhibition,[11]; at 11.0 µM,-14%
same,growth inhibition,[11]; at 33.0 µM,-14%
same,growth inhibition,[11]; [18],25%
same,growth inhibition,[11]; at 50.0 µM,-32%
same,growth inhibition,[11]; at 100.0 µM,-9%
same,growth inhibition,[12]; at 1.2 µM,-46%
same,growth inhibition,[12]; at 3.7 µM,-58%
same,growth inhibition,[12]; at 11.0 µM,-55%
same,growth inhibition,[12]; at 33.0 µM,-51%
same,growth inhibition,[12]; at 100.0 µM,-36%
same,growth inhibition,[13]; at 1.2 µM,2%
same,growth inhibition,[13]; at 3.7 µM,-10%
same,growth inhibition,[13]; at 11.0 µM,-6%
same,growth inhibition,[13]; at 33.0 µM,-13%
same,growth inhibition,[13]; at 100.0 µM,12%
same,growth inhibition,[14]; at 1.2 µM,-22%
same,growth inhibition,[14]; at 3.7 µM,-30%
same,growth inhibition,[14]; at 11.0 µM,-19%
same,growth inhibition,[14]; at 33.0 µM,6%
same,growth inhibition,[14]; at 100.0 µM,8%
same,growth inhibition,[15]; [17],40%
same,growth inhibition,[15]; [18],71% (active)
same,growth inhibition,[15]; at 50.0 µM,28.6%
same,growth inhibition,[16]; at 1.2 µM,-21%
same,growth inhibition,[16]; at 3.7 µM,2%
same,growth inhibition,[16]; at 11.0 µM,18%
same,growth inhibition,[16]; at 33.0 µM,54%
same,growth inhibition,[16]; at 100.0 µM,82% (active)

# Reference: PubChem BioAssay (NCI)
